What was measured:
[1] = target: T1, Aurora kinase A (Homo sapiens) (UniProt O14965); conditions: at 1 µM;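 also: values are mean percent inhibition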
T1 sequence (whole entry): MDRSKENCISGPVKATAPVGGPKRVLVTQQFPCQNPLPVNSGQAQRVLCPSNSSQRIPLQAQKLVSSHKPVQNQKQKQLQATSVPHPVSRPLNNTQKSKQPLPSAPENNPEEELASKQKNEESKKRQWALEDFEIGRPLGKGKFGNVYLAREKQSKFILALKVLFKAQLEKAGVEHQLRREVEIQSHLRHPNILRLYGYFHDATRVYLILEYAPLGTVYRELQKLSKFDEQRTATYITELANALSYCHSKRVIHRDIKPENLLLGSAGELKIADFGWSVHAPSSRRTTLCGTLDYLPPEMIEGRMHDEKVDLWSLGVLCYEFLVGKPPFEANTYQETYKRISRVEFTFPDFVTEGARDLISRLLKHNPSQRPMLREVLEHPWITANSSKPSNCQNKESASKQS

[2] = target: Aurora kinase B (Homo sapiens) (UniProt Q96GD4); conditions: at 0.1 µM
Sequence of Aurora kinase B (Homo sapiens) (Q96GD4 whole entry): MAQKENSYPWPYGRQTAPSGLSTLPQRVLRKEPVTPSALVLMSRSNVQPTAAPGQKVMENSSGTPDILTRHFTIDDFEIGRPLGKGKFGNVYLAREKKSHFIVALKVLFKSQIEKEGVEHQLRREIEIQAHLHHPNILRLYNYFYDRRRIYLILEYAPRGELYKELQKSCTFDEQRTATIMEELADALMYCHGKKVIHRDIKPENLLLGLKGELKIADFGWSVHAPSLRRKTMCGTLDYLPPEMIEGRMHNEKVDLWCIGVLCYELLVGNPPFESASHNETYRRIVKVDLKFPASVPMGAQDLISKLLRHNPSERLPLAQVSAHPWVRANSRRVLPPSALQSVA

[3] = target: Aurora kinase B (Homo sapiens) (UniProt Q96GD4); conditions: at 1 µM
[4] = target: T2, Aurora kinase C (Homo sapiens) (UniProt Q9UQB9); conditions: at 0.1 µM
T2 sequence (whole entry): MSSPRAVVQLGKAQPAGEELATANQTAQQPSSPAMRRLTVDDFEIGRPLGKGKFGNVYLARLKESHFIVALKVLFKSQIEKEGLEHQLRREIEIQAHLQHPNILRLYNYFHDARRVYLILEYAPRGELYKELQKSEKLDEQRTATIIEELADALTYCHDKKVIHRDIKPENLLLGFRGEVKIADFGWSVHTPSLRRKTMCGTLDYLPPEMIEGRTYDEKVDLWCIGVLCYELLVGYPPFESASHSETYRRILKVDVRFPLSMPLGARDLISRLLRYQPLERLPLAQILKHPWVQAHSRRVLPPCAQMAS

[5] = target: T2, Aurora kinase C (Homo sapiens); conditions: at 1 µM
[6] = target: Serine/threonine-protein kinase 10 (Homo sapiens) (UniProt O94804); conditions: at 0.1 µM
Sequence of Serine/threonine-protein kinase 10 (Homo sapiens) (O94804 whole entry, looked up): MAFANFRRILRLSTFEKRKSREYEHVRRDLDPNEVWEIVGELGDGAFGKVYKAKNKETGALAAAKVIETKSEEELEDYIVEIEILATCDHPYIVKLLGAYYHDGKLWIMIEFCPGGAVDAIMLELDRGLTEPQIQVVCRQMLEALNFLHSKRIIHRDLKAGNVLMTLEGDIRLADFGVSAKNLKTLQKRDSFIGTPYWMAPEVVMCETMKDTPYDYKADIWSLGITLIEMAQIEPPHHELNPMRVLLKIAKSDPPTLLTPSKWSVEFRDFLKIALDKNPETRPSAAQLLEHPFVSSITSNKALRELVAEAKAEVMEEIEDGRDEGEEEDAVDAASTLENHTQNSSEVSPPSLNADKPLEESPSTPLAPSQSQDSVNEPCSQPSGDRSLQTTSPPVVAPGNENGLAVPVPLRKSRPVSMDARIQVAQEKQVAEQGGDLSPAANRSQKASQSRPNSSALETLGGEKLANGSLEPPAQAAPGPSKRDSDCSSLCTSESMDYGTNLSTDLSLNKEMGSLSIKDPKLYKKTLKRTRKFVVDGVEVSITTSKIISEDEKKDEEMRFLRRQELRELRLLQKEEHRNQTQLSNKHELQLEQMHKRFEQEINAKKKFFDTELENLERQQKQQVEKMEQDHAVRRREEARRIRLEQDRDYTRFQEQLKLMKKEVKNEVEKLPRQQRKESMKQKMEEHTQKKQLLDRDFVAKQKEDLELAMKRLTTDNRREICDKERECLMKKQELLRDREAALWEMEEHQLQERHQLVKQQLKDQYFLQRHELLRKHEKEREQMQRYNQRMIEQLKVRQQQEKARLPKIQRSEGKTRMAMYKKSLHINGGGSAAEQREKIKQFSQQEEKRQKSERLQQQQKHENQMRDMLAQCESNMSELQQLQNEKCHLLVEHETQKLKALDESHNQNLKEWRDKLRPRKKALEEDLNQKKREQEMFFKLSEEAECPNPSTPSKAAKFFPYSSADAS

[7] = target: Serine/threonine-protein kinase 10 (Homo sapiens) (UniProt O94804); conditions: at 1 µM
[8] = target: T3, Mitogen-activated protein kinase kinase kinase kinase 2 (Homo sapiens) (UniProt Q12851); conditions: at 0.1 µM
T3 sequence (whole entry): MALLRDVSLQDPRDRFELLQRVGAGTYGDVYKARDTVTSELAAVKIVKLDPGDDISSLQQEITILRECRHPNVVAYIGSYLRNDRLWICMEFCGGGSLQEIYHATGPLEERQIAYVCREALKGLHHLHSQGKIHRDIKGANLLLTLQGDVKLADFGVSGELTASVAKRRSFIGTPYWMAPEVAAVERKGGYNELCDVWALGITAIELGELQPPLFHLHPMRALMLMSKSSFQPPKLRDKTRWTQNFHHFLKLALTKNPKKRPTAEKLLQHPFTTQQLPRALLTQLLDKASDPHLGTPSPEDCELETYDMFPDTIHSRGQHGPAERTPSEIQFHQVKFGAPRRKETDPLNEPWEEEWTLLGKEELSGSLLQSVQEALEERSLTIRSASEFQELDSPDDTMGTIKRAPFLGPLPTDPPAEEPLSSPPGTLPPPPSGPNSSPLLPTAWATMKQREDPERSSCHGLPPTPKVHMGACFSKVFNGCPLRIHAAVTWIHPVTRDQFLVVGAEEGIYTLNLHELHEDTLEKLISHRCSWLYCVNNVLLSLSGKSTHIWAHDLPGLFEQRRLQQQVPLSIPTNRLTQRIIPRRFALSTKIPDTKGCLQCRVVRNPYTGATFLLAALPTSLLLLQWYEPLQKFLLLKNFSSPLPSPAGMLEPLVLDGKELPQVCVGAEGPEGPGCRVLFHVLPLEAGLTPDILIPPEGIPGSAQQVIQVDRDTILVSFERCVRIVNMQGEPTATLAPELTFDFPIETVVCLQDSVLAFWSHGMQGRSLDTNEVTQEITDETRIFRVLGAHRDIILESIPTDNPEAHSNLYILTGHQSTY

[9] = target: T3, Mitogen-activated protein kinase kinase kinase kinase 2 (Homo sapiens); conditions: at 1 µM
[10] = target: Mitogen-activated protein kinase kinase kinase kinase 4 (Homo sapiens) (UniProt O95819); conditions: at 0.1 µM
Sequence of Mitogen-activated protein kinase kinase kinase kinase 4 (Homo sapiens) (O95819 2-1239 limits assumed): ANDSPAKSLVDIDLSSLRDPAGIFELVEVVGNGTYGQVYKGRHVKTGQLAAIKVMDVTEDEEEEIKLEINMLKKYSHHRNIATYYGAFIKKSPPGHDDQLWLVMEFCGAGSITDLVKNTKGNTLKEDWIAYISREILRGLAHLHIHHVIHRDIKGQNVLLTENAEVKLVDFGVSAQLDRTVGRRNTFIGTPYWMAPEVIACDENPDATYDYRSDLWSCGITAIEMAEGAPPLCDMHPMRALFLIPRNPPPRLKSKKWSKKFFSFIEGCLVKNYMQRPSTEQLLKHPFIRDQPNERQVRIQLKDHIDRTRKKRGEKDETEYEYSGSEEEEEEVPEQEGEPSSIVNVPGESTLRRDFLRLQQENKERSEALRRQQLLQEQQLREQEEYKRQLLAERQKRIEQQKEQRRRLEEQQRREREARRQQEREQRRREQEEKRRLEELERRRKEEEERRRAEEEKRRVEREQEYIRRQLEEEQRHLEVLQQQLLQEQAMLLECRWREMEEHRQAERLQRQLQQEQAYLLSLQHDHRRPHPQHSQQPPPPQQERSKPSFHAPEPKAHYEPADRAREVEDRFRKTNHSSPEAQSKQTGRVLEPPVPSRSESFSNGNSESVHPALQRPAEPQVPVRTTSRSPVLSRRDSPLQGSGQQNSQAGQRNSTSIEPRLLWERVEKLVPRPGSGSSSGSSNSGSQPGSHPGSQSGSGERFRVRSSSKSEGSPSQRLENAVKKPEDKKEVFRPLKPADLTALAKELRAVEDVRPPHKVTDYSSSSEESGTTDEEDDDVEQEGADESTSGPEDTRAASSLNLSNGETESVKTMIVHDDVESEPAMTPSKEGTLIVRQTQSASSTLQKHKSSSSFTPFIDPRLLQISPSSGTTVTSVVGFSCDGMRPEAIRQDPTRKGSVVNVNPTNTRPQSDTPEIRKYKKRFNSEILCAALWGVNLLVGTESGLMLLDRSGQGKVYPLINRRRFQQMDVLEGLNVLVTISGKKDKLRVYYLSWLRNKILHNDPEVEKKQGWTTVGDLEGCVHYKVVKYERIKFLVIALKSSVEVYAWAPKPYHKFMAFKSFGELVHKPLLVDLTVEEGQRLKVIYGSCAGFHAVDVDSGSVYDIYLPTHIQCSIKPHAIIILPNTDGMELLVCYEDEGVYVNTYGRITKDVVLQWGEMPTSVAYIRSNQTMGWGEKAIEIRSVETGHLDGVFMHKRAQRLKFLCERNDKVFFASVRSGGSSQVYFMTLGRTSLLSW

[11] = target: Mitogen-activated protein kinase kinase kinase kinase 4 (Homo sapiens) (UniProt O95819); conditions: at 1 µM
[12] = target: Dual specificity mitogen-activated protein kinase kinase 1 (Homo sapiens) (UniProt Q02750); conditions: at 0.1 µM
Sequence of Dual specificity mitogen-activated protein kinase kinase 1 (Homo sapiens) (Q02750 whole entry): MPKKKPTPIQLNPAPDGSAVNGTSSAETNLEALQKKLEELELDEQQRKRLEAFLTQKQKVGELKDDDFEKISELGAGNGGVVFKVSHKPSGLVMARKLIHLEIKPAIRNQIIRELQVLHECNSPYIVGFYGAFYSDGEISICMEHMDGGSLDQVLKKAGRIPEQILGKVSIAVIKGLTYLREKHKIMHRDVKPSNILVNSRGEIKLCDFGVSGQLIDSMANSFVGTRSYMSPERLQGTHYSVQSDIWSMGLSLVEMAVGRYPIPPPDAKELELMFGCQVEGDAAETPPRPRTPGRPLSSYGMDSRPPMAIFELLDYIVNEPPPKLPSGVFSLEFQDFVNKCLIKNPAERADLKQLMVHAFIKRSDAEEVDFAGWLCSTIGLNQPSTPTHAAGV

[13] = target: Dual specificity mitogen-activated protein kinase kinase 1 (Homo sapiens) (UniProt Q02750); conditions: at 1 µM
[14] = target: Misshapen-like kinase 1 (Homo sapiens) (UniProt Q8N4C8); conditions: at 0.1 µM
Sequence of Misshapen-like kinase 1 (Homo sapiens) (Q8N4C8 whole entry, looked up): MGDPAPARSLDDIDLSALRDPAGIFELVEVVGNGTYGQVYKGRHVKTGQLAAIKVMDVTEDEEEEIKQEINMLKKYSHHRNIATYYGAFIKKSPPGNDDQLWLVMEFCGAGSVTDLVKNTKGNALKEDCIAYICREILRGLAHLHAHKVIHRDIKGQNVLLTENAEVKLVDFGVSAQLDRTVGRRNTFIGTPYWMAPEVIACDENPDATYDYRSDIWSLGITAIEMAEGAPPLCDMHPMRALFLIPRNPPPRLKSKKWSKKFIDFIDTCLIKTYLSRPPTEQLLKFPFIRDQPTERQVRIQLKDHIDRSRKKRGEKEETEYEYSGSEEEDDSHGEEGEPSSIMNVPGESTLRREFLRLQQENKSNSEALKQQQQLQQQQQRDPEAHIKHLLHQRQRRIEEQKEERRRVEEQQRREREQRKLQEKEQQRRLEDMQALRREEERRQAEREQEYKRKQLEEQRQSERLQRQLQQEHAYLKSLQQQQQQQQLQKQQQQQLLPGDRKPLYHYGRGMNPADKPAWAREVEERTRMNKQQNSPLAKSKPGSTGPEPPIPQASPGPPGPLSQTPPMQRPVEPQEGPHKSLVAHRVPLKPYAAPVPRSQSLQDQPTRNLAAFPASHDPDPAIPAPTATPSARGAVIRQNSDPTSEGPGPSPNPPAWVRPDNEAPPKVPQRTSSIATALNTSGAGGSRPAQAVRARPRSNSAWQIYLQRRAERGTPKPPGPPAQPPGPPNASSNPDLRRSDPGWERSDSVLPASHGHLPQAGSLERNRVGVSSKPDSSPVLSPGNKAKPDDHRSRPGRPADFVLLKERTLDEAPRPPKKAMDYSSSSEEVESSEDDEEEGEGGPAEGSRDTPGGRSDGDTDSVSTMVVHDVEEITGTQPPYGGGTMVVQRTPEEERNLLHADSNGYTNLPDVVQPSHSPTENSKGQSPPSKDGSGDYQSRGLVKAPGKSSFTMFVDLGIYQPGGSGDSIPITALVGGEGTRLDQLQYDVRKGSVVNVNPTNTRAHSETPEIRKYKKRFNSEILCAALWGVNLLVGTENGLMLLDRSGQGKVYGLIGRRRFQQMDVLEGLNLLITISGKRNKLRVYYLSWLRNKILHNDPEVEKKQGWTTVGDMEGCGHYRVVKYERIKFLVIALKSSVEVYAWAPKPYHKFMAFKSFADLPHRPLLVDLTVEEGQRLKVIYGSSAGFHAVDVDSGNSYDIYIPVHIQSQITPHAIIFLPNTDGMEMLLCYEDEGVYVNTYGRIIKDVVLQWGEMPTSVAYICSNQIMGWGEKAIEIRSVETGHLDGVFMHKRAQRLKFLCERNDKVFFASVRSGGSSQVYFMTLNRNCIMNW

[15] = target: Misshapen-like kinase 1 (Homo sapiens) (UniProt Q8N4C8); conditions: at 1 µM
[16] = target: T4, Serine/threonine-protein kinase 4 (Homo sapiens) (UniProt Q13043); conditions: at 0.1 µM
T4 sequence (whole entry): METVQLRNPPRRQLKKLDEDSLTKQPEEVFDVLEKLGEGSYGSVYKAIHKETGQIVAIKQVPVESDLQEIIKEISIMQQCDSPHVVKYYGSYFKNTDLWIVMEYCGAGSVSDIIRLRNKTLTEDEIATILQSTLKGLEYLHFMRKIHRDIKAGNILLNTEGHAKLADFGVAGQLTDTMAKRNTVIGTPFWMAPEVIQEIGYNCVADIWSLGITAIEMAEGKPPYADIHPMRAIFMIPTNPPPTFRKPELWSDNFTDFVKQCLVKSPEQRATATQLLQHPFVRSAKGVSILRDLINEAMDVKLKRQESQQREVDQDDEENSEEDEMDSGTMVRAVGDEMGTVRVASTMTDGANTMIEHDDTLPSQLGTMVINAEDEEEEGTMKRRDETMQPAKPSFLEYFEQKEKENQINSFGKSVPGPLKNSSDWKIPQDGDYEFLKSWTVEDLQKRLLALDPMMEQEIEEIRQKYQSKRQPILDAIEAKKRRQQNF

[17] = target: T4, Serine/threonine-protein kinase 4 (Homo sapiens); conditions: at 1 µM
[18] = target: T5, Serine/threonine-protein kinase 3 (Homo sapiens) (UniProt Q13188); conditions: at 0.1 µM
T5 sequence (whole entry): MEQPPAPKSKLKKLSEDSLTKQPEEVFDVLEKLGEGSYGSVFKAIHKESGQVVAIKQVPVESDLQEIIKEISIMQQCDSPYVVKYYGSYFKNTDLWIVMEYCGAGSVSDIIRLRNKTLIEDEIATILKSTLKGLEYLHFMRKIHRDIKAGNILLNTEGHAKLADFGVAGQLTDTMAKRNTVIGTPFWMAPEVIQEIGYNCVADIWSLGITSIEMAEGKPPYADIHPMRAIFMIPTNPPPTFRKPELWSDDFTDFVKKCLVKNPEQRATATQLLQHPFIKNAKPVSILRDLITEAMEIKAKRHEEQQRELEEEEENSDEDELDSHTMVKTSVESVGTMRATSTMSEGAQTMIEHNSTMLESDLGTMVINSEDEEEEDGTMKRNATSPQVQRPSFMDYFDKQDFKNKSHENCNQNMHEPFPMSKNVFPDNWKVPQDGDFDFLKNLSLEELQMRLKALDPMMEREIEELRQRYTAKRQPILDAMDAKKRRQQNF

[19] = target: T5, Serine/threonine-protein kinase 3 (Homo sapiens); conditions: at 1 µM
[20] = target: Serine/threonine-protein kinase 26 (Homo sapiens) (UniProt Q9P289); conditions: at 0.1 µM
Sequence of Serine/threonine-protein kinase 26 (Homo sapiens) (Q9P289 2-416 limits assumed): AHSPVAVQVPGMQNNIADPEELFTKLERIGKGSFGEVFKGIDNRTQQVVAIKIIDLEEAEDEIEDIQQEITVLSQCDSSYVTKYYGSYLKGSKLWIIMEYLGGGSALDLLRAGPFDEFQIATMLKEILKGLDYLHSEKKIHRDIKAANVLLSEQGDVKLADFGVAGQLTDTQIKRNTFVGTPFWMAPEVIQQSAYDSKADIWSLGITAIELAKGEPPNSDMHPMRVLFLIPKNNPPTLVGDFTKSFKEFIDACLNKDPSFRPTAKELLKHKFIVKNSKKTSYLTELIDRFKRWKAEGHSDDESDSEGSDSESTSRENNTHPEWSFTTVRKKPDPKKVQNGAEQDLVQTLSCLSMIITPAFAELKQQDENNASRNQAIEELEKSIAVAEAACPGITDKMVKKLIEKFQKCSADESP

SMILES	inhibition [1] [%]	inhibition [2] [%]	inhibition [3] [%]	inhibition [4] [%]	inhibition [5] [%]	inhibition [6] [%]	inhibition [7] [%]	inhibition [8] [%]	inhibition [9] [%]	inhibition [10] [%]	inhibition [11] [%]	inhibition [12] [%]	inhibition [13] [%]	inhibition [14] [%]	inhibition [15] [%]	inhibition [16] [%]	inhibition [17] [%]	inhibition [18] [%]	inhibition [19] [%]	inhibition [20] [%]
CCn1c(-c2nonc2N)nc2cncc(C(=O)N3CC[C@H](N)C3)c21	3.21	2.84	6.38	1.58	-2.29	4.37	12	0.43	2.34	5.42	5.7	6.85	6.13	7.01	6.82	3.69	4.11	4.28	4.87	-0.5
CC1=C(C(=O)Nc2ccc3[nH]ncc3c2)C(c2ccc3ccccc3c2)CC(=O)N1 (stereo not given)	70.6	4.02	22	3.09	32.8	2.65	2.84	1.47	3.14	2.51	3.73	8.09	44.4	4.56	3.98	3.56	12.2	3.29	9.79	-0.11
COc1ccccc1Nc1ncc(-c2ccccc2)o1	8.83	4.39	11.1	3.63	12.5	8.13	8.47	-0.05	4.63	6.79	26.2	4.67	3.89	6.62	17.3	3.93	5.16	6.13	7.36	-1.34
COc1cc2ncn(-c3cc(O[C@H](C)c4ccccc4Cl)c(C(N)=O)s3)c2cc1OC	30.1	8.7	37.9	4.62	50.7	99.3	88	13.6	47.4	4.5	18.6	4.68	4.4	5.71	16.9	40.3	77	34.7	73.8	-3.36
NC(=O)c1ccc(-c2nc(-c3ccccn3)c(-c3ccc4c(c3)OCO4)[nH]2)cc1	3.93	4.83	4.45	1.68	-2.72	6.27	3.54	0.64	2.35	1.99	5.75	3.95	3.52	2.63	7.53	3.9	3.51	4.2	3.42	-0.92
O=C(Nc1n[nH]c2nc(-c3ccco3)c(Br)cc12)C1CC1	45.6	5.16	14.5	2.71	29.4	6.48	11.3	-0.14	2.51	4.76	8.55	3.9	3.63	5.14	8.29	5.17	4	6.08	5.58	-1.82
COc1cc2ncn(-c3cc(OCc4ccccc4C(F)(F)F)c(C(N)=O)s3)c2cc1OC	13.7	3.06	26.6	4.2	35.9	76	88.3	4.53	18.1	5.97	30.1	2.39	2.9	7.46	25.5	14.3	55.5	15.2	52.8	-4.21
CS(=O)(=O)CCNCc1ccc(-c2ccc3ncnc(Nc4ccc(OCc5ccccc5)c(Cl)c4)c3c2)o1	1.2	2.22	10.4	1.18	7.9	1.97	8.82	3.3	7.74	2.21	3.37	1.17	1.86	1.93	1.65	0.89	2.54	-1.21	0.47	0.75
Fc1cccc(COc2ccc(Nc3ncnc4cc(-c5ccc[nH]5)sc34)cc2Cl)c1	7.53	0.54	13.2	-2.76	-2.08	2.11	11.9	0.55	4.58	5.64	13.9	3.99	3.24	6.08	12.7	0.61	2.35	1.18	3.32	-0.07
O=C1Nc2ccc(C(=O)c3ccco3)cc2C1=Cc1cc(Cl)c(O)c(Cl)c1	67.3	3.22	13.3	3.45	36.7	4.59	15.1	1.22	7.56	27.5	75.8	2.93	9.42	18.1	61.8	21.7	66.8	20.4	65.3	3.9
NC(=O)c1cccc(Nc2nccc(Nc3cccc4[nH]ncc34)n2)c1	96.8	24.5	73.7	39.2	100	-1.55	31.9	2.55	24.3	2.67	39.2	-4	0.69	0.64	29	-3.17	13.3	-4.57	6.87	-0.32
CCn1c(-c2nonc2N)nc2ccncc21	6.98	0.79	3.04	0.9	6.04	2.02	4.14	1.41	3.01	2.18	3.87	2.48	1.41	3.12	3.29	2.91	1.83	3.05	1.74	1.67
CCn1c(-c2nonc2N)nc2cnc(Oc3cccc(NC(=O)c4ccc(OCCN5CCOCC5)cc4)c3)cc21	43	2.17	8.22	1.52	4.33	3.13	9.94	0.13	-1.08	6.11	13.2	3.5	3.8	6.17	12.5	2.14	3.43	2.3	3.84	-1.24
COc1ccc(COc2ccc(Cc3cnc(N)nc3N)cc2OC)cc1	2.3	3.53	4.95	2.97	16.2	5.28	7.31	3.72	3.99	0.34	6.03	1.66	0.97	0.71	4.81	4.51	4.23	3.88	3.04	3.22
